Binding signal data for one sequence are collected here from PMC7862700, “An all-to-all approach to the identification of sequence-specific readers for epigenetic DNA modifications on cytosine”.

Assay in all cases: DAPPL (digital affinity profiling via proximity ligation, sequencing); 10 mM Tris-HCl pH 7.5, 50 mM NaCl, 1 mM DTT, 4% glycerol, room temperature, 30 min; GST-TFs on glutathione beads, 16-mer random dsDNA library, 0.1% formaldehyde crosslink after washing; high values mean tight binding
Assay [1] deals with T1, FEV (Homo sapiens, UniProt Q99581 1-238).
T1 sequence: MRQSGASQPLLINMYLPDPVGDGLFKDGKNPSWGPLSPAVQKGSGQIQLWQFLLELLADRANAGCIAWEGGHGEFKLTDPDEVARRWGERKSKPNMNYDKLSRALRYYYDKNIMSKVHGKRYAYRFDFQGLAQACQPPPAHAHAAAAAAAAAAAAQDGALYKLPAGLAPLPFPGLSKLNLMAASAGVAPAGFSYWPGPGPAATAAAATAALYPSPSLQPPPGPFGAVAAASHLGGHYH
The conditions noted are these: protein: recombinant; tags: N-terminal GST; dsDNA, one strand shown. The method in brief: (§1)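 Binding signal is each hexamer's read frequency for a factor divided by its frequency in the tag-only sample. The factors were GST-fused human transcription factors from yeast, captured on glutathione beads, DNA-barcoded and pooled with that sample. Pools were incubated with 200 nmole of a random double-stranded 16-mer DNA library in Tris/NaCl/DTT/glycerol buffer at room temperature for 30 min, then washed, crosslinked with 0.1% formaldehyde, proximity-ligated with BsaI/T4 ligase (1 h, 37 °C), PCR-amplified and sequenced on an Illumina NextSeq500.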

Assay [2] addresses ETV5 (Homo sapiens, UniProt P41161 1-510). Conditions: protein: recombinant; tags: N-terminal GST; dsDNA, one strand shown. In a few lines: as §1
Assay [3] addresses HSF1 (Homo sapiens, UniProt Q00613 1-529). The conditions noted are these: protein: recombinant; tags: N-terminal GST; chain copies: 3; dsDNA, one strand shown. In a few lines:
as §1

In assay [4] the target is T2, SPIC (Homo sapiens, UniProt Q8N5J4 1-248).
T2 sequence: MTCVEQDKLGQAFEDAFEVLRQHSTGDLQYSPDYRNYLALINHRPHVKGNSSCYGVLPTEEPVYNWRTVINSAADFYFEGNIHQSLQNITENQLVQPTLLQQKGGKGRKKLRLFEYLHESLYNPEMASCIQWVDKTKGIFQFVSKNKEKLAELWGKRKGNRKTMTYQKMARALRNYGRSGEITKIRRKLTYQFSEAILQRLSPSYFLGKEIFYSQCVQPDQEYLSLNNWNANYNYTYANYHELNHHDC
Conditions: protein: recombinant; tags: N-terminal GST; dsDNA, one strand shown. In a few lines: as §1

For assay [5], the target named is ELF4 (Homo sapiens, UniProt Q99607 1-663). Conditions: protein: recombinant; tags: N-terminal GST; dsDNA, one strand shown. The method in brief: as §1
Assay [6] concerns the target T3, ELK4 (Homo sapiens, UniProt P28324-2 1-405).
T3 sequence: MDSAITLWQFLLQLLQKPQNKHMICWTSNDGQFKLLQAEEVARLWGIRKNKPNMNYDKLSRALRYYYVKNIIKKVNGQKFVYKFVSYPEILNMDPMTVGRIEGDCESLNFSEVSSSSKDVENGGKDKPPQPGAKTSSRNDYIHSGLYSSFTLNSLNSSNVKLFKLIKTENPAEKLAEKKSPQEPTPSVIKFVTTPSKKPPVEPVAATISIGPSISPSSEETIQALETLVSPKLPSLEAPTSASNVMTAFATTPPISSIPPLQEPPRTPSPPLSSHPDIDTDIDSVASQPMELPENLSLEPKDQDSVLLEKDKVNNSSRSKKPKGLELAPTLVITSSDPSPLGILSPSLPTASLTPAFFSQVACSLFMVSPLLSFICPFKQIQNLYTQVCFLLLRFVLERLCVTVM
Conditions: protein: recombinant; tags: N-terminal GST; dsDNA, one strand shown. In a few lines:
as §1

In assay [7] the target is T4, ETV2 (Homo sapiens, UniProt O00321 1-342).
T4 sequence: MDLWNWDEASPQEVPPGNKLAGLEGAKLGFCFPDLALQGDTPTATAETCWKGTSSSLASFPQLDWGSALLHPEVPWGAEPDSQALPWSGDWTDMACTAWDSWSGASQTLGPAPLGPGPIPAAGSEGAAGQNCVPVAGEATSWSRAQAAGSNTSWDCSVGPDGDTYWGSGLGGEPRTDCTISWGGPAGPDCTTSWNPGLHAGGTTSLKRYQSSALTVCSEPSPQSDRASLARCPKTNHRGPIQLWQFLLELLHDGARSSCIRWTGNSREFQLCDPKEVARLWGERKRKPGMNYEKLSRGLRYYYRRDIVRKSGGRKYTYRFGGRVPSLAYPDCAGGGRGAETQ
Conditions: protein: recombinant; tags: N-terminal GST; dsDNA, one strand shown. In a few lines:
as §1

Assay [8] concerns the target T5, ELF3 (Homo sapiens, UniProt P78545 1-371).
T5 sequence: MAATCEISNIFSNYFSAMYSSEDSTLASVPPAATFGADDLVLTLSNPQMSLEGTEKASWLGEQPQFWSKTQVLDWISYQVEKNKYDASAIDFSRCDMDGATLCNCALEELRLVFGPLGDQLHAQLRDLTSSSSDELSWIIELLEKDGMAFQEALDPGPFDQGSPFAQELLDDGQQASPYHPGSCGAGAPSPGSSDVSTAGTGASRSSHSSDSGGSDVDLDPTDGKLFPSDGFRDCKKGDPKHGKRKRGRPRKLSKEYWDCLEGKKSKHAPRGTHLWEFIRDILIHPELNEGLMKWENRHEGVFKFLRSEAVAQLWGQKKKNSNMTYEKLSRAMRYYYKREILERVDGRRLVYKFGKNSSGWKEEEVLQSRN
Conditions: protein: recombinant; tags: N-terminal GST; dsDNA, one strand shown. The method in brief: as §1

Assay [9] concerns the target CRX (Homo sapiens, UniProt O43186 1-299). The conditions noted are these: protein: recombinant; tags: N-terminal GST; dsDNA, one strand shown. In a few lines: as §1
Assay [10] deals with ETV1 (Homo sapiens, UniProt P50549 1-477). Conditions: protein: recombinant; tags: N-terminal GST; dsDNA, one strand shown. In a few lines: as §1
For assay [11], the target named is T6, ERF (Homo sapiens, UniProt P50548 1-548).
T6 sequence: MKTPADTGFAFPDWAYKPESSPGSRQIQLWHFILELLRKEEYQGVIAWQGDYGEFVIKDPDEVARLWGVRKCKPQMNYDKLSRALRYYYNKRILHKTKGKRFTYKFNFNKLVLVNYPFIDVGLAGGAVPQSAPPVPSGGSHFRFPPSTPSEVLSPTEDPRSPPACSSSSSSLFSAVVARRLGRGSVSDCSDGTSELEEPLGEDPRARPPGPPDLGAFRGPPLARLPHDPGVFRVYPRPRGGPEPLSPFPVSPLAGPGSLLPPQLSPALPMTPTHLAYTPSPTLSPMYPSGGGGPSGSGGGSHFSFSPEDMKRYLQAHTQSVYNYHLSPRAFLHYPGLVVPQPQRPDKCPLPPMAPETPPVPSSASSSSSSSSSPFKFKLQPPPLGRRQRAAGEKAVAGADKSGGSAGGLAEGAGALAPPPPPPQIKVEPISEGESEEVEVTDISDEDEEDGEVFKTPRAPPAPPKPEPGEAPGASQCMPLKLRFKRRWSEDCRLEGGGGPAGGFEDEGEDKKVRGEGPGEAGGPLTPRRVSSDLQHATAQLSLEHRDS
The conditions noted are these: protein: recombinant; tags: N-terminal GST; dsDNA, one strand shown. In a few lines: as §1

Assay [12] concerns the target T7, ETV3L (Homo sapiens, UniProt Q6ZN32 1-361).
T7 sequence: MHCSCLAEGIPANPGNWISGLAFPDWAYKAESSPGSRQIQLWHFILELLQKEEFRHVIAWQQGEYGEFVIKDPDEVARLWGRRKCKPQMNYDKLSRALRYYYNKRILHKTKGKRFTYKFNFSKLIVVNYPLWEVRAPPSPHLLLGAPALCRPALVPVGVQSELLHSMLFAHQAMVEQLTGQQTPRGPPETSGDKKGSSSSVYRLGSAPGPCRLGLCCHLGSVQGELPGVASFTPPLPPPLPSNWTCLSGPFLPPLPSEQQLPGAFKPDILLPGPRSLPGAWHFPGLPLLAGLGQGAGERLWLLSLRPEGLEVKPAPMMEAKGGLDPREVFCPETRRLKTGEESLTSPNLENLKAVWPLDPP
The conditions noted are these: protein: recombinant; tags: N-terminal GST; dsDNA, one strand shown. In a few lines:
as §1

Assay [13] concerns the target T8, ETS2 (Homo sapiens, UniProt P15036 1-469).
T8 sequence: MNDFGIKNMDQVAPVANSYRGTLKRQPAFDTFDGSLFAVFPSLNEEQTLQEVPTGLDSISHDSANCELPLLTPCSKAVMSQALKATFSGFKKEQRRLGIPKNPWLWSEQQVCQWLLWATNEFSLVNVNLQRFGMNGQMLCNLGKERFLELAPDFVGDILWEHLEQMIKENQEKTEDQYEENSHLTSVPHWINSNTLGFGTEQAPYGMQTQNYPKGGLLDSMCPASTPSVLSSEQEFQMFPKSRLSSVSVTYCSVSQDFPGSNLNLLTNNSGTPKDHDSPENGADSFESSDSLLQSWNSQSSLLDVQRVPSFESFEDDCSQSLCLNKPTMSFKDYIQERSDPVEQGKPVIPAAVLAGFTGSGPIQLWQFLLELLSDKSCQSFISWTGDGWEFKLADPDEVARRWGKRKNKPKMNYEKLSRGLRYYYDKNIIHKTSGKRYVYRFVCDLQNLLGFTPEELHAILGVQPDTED
Conditions: protein: recombinant; tags: N-terminal GST; dsDNA, one strand shown. The method in brief:
as §1

In assay [14] the target is T9, SPDEF (Homo sapiens, UniProt O95238 1-335).
T9 sequence: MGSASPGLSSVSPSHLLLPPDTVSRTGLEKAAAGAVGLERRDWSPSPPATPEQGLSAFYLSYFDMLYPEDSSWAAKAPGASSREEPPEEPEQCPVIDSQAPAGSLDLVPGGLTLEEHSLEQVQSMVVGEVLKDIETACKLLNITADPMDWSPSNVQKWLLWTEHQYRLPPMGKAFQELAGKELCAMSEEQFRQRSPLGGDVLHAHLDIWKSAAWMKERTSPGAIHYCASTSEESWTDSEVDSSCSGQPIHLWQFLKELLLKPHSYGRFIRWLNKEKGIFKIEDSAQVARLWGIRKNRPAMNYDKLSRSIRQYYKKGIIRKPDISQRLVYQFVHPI
Conditions: protein: recombinant; tags: N-terminal GST; dsDNA, one strand shown. In a few lines:
as §1

Assay [15] has as its target T10, ETV7 (Homo sapiens, UniProt Q9Y603 1-341).
T10 sequence: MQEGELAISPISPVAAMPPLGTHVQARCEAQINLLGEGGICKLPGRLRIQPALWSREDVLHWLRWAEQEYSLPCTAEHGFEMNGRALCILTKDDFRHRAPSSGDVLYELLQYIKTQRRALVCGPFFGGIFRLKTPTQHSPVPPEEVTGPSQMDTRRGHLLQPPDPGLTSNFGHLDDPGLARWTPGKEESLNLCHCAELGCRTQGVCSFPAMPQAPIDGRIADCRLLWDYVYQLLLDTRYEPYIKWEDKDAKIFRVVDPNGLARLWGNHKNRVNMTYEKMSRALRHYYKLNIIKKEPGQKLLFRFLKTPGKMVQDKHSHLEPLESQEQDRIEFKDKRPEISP
Conditions: protein: recombinant; tags: N-terminal GST; dsDNA, one strand shown. The method in brief: as §1

In assay [16] the target is T11, ELF5 (Homo sapiens, UniProt Q9UKW6-2 1-255).
T11 sequence: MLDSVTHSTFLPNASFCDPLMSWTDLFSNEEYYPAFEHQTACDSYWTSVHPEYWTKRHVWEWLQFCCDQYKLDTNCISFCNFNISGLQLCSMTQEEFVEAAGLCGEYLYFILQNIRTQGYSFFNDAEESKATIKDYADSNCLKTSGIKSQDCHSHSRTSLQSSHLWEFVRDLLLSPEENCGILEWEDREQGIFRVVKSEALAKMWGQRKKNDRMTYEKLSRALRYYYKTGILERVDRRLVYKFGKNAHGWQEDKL
Conditions: protein: recombinant; tags: N-terminal GST; dsDNA, one strand shown. The method in brief: as §1

The target of assay [17] is T12, ETV3 (Homo sapiens, UniProt P41162-2 1-143).
T12 sequence: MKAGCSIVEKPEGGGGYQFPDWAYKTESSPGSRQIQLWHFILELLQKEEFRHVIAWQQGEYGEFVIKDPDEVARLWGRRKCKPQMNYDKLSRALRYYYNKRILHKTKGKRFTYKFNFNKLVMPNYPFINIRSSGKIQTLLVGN
The conditions noted are these: protein: recombinant; tags: N-terminal GST; dsDNA, one strand shown. The method in brief: as §1

The target in assay [18] is ETV6 (Homo sapiens, UniProt P41212 1-452). Conditions: protein: recombinant; tags: N-terminal GST; dsDNA, one strand shown. In a few lines: as §1
Chain of ETV6 (P41212 whole entry): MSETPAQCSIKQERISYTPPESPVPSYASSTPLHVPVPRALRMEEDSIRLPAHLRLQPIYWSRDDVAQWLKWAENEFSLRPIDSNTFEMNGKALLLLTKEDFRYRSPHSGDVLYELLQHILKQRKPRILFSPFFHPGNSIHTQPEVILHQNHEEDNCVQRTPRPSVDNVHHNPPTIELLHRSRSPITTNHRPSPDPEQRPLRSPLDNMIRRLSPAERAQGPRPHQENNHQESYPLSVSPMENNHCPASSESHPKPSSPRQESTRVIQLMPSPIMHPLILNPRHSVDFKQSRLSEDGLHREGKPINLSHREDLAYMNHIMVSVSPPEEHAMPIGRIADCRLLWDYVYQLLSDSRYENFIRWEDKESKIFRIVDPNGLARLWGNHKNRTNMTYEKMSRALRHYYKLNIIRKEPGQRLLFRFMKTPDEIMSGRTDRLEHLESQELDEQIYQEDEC

Chain of ELF4 (Q99607 whole entry): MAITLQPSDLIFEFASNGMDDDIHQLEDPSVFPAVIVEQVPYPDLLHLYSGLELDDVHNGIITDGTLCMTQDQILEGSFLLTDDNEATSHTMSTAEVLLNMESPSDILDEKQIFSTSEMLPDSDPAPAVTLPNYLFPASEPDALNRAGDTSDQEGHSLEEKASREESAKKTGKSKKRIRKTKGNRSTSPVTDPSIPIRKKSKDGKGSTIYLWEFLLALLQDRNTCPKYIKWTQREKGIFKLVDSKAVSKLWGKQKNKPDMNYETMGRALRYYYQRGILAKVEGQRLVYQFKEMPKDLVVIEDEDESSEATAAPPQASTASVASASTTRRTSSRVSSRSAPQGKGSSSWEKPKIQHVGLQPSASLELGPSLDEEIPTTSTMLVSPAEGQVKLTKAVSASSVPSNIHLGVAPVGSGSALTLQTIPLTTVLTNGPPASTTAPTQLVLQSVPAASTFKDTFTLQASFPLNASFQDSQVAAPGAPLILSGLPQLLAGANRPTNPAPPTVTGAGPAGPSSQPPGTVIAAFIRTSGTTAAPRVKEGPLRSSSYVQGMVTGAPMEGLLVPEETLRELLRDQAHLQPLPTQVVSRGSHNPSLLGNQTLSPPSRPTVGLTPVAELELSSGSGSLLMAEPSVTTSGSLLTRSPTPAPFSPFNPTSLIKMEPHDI
Chain of CRX (O43186 whole entry): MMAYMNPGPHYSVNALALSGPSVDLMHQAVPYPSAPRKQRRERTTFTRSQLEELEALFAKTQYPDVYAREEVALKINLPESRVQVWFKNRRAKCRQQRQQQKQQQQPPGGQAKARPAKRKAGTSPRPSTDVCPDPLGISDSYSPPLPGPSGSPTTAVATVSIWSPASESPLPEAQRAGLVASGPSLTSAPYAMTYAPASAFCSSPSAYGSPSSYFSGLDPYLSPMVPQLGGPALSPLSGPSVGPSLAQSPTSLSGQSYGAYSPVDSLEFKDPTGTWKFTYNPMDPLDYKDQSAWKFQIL
Chain of ETV1 (P50549 whole entry): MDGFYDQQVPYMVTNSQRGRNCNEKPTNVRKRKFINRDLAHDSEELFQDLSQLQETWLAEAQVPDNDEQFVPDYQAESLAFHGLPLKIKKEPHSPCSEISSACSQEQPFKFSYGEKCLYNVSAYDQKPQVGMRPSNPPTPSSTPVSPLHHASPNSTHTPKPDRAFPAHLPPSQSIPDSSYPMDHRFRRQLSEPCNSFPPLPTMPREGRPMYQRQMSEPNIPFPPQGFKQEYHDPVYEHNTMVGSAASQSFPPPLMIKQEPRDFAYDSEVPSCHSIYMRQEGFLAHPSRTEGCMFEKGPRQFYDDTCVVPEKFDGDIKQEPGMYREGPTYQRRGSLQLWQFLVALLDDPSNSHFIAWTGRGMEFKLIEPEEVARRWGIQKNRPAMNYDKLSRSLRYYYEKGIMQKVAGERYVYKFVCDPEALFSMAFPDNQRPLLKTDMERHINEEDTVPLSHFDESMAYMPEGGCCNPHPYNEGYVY
Chain of ETV5 (P41161 whole entry): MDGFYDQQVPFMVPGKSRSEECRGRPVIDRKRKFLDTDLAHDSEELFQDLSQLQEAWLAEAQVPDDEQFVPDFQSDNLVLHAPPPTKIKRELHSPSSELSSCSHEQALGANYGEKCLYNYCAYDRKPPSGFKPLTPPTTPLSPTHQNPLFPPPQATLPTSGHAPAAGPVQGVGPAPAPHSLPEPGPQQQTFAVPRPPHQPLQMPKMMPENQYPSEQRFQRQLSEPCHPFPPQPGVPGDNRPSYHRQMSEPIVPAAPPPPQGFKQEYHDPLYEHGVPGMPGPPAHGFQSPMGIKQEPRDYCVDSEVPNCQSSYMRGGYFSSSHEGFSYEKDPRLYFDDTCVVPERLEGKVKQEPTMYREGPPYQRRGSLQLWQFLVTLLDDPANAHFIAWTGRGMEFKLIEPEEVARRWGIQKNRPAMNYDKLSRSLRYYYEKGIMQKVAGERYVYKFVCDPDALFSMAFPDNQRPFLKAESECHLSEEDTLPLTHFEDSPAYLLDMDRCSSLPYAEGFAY
Chain of HSF1 (Q00613 whole entry): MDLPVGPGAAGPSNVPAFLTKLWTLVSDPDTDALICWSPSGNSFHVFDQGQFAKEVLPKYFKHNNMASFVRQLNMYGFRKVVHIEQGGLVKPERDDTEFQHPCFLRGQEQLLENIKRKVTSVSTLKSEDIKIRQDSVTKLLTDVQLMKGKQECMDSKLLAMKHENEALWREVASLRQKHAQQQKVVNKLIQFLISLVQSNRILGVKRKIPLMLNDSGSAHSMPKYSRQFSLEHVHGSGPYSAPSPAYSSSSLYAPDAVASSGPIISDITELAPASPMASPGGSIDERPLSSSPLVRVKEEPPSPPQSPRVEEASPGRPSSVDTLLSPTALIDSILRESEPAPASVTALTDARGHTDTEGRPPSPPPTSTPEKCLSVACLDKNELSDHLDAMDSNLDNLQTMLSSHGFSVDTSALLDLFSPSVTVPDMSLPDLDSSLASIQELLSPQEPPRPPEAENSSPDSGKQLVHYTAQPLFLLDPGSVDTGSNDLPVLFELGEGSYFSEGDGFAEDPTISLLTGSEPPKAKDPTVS

With CTTCGC, the binding signal in assay [1] is 1.41 fold enrichment (6-mer frequency, TF over GST control); in [2], 1.31 fold enrichment (6-mer frequency, TF over GST control); in assay [3] it was 1.63 fold enrichment (6-mer frequency, TF over GST control); in assay [4] it was 1.18 fold enrichment (6-mer frequency, TF over GST control); in assay [5] it was 1.45 fold enrichment (6-mer frequency, TF over GST control); in assay [6], 1.32 fold enrichment (6-mer frequency, TF over GST control). The binding signal is 1.62 fold enrichment (6-mer frequency, TF over GST control) in [7]; 1.37 fold enrichment (6-mer frequency, TF over GST control) in [8]; 1.24 fold enrichment (6-mer frequency, TF over GST control) in [9]; 1.52 fold enrichment (6-mer frequency, TF over GST control) in [10]; 1.61 fold enrichment (6-mer frequency, TF over GST control) in [11]; 1.45 fold enrichment (6-mer frequency, TF over GST control) in [12]. Also, the binding signal in assay [13] is 1.42 fold enrichment (6-mer frequency, TF over GST control); in assay [14] it was 1.54 fold enrichment (6-mer frequency, TF over GST control); in assay [15], 1.38 fold enrichment (6-mer frequency, TF over GST control); in [16], 1.34 fold enrichment (6-mer frequency, TF over GST control); in assay [17] it was 1.43 fold enrichment (6-mer frequency, TF over GST control); in assay [18] it was 1.34 fold enrichment (6-mer frequency, TF over GST control).
